Measurements taken from the supplement of paper PMC13380429.

Tested on: Vero E6 infected with SARS-CoV-2
Assay: inhibition of SARS-CoV-2 cytopathic effect; higher = more antiviral protection, active = above 15
Conditions: 48 h

Measured: inhibition of SARS-CoV-2 cytopathic effect

CCn1c(=O)c(-c2ccc(Cl)cc2Cl)cc2cnc(Nc3ccc(N4CCNCC4)c(F)c3)nc21
inactive: 1 nM -1.29% | 8.33 nM -2.53% | 100 nM -1.93% | 833.33 nM -6.85% | 10000 nM -4.65%

CCCN(CCC)[C@H]1CCc2cccc(O)c2C1 [8-hydroxy-DPAT]
inactive: 1 nM -1.75% | 8.33 nM 1.08% | 100 nM 1.06% | 833.33 nM -0.13% | 10000 nM -3.59%

COc1ccc(Cl)cc1NC(=O)Nc1cc(C)nc2ccccc12
inactive: 1 nM 1.48% | 8.33 nM -2.11% | 100 nM -0.41% | 833.33 nM 1.18% | 10000 nM -17.7%

Nc1nnc(-c2cccc(Cl)c2Cl)c(N)n1 [lamotrigine]
inactive: 1 nM -2.3% | 8.33 nM -2.08% | 100 nM -1.73% | 833.33 nM -0.07% | 10000 nM 0.08%

Cc1oc2nc3c(c(NC(=O)CN4CCCC4=O)c2c1C)CCCC3
inactive: 1 nM 0.92% | 8.33 nM -2.29% | 100 nM -0.3% | 833.33 nM -0.97% | 10000 nM 0.5%

CN(C)c1ccc(/C=C2\C(=O)Nc3ccccc32)cc1
inactive: 1 nM 2.81% | 8.33 nM -0.37% | 100 nM 1.44% | 833.33 nM 2.25% | 10000 nM 0.95%

C[C@H]1O[C@@H](n2cc(F)c(=O)[nH]c2=O)[C@H](O)[C@@H]1O [doxifluridine]
inactive: 1 nM -2.13% | 8.33 nM -1.63% | 100 nM 1.63% | 833.33 nM -0.27% | 10000 nM -0.71%
